Reference: PubChem BioAssay (NCI)
About 83,000 compounds went through this panel and 20% of them were active in at least one assay; those are over-represented in the sample as a whole.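 96-well plates, one dose, 48 hours. Percent growth reported; active if below 10.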 Calls of active or inactive are those of the source.

These molecules were tested on MALME-3M melanoma (assay: NCI-60 one-dose screen, 48 h (100 = growth as untreated, 0 = no growth, -100 = all killed)). Conditions: 10 µM unless noted.
`CC1(C)CC[C@]2(C(=O)O)CC[C@]3(C)C(=CCC4[C@@]5(C)C[C@@H](O)[C@@H]6OC(c7ccccc7O)OC[C@@]6(C)C5CC[C@]43C)C2C1` (some centres undefined) was tested, and the growth was 83.9% (inactive). With `CN(c1ccc(Br)cc1)S(=O)(=O)c1ccc(-c2cnc(C3CC3)o2)cc1` the growth was 63.8% (inactive). For `CN1CCN(c2nc(-c3csc(-c4ccncc4)n3)cc3ccccc23)CC1`, the growth was 30.7% (inactive). In the case of `O=C(O)c1ccc(-n2cc(CNc3ccc(F)cc3)c(-c3ccc(C(F)(F)F)cc3)n2)cc1`, the growth is reported as 97.6% (inactive). In the case of `CSc1nccc(-c2c(-c3ccc(F)c(OCc4ccc(F)cc4)c3)nc3sccn23)n1`, the growth is reported as 104% (inactive). For `O=C(COc1ccc(C2SCC(=O)N2c2ccccc2)cc1)c1ccccc1` (centres undefined), the growth was 100% (inactive). With `O=C(O)CNS(=O)(=O)c1ccc(Oc2ccc(S(=O)(=O)NCC(=O)O)cc2)cc1` the growth was 99.1% (inactive). For `Cn1nc(Nc2ccccc2)c(C(=O)NN)c1N`, the growth was 90.9% (inactive). With `COc1cc(/C=N/n2cnc3oc(-c4ccccc4)cc3c2=N)cc(CN2CCN(C)CC2)c1O` the growth was 113% (inactive). In the case of `CC(C)SC1=NC(=C(C(=N1)NC2=ClC=CC=C2)C#N)C3=CC=CC=C3`, the growth is reported as 65.4% (inactive). `NS(=O)(=O)c1ccc(Nc2nc(N/N=C/c3ccc(F)cc3)nc(Nc3ccccc3)n2)cc1` was tested, and the growth was 57.5% (inactive). For `C#C[C@]1(O)CC[C@H]2[C@@H]3CC=C4c5sc(Nc6cccc(C)n6)nc5CC[C@]4(C)[C@H]3CC[C@@]21C`, the growth was 5.14% (active). For `CNC(=O)c1cc(Oc2ccc3nc(NC(=O)c4cc(C)cc(C)c4)sc3c2)ccn1`, the growth was 87.7% (inactive). In the case of `C=C(C)[C@@H]1CC[C@]2(COS(C)(=O)=O)CC[C@]3(C)[C@H](CC[C@@H]4[C@@]5(C)CCCNC(C)(C)[C@@H]5CC[C@]43C)[C@@H]12`, the growth is reported as 97% (inactive). `CC(C)=CCc1c2c(c(O)c3c1O[C@]14C(=C[C@@H]5C[C@H]1C(C)(C)O[C@@]4(C/C=C(/C)C(=O)O)C5=O)C3=O)CC(O)C(C)(C)O2` (some centres undefined) was tested, and the growth was -38.5% (active). In the case of `O=C(Cn1cc(CN2C(=O)c3ccc([N+](=O)[O-])cc3C2=O)nn1)Nc1ccccc1Br`, the growth is reported as 99.5% (inactive). In the case of `COc1cc(-c2nc(SCc3ccc(C)cc3)[nH]c(=O)c2C#N)ccc1OCc1ccccc1`, the growth is reported as 94.5% (inactive). For `CC(C)N=C(N/C(N)=N/c1nc2ccccc2s1)NC(C)C`, the growth was 75.4% (inactive). In the case of `O=C(Nc1cc(Cl)cc(Cl)c1)Nc1ccc2oc(=O)ccc2c1`, the growth is reported as 0.228% (active). `CS(=O)(=O)c1nccc(-c2c(-c3ccc(F)c(OCc4ccccc4)c3)nc3sccn23)n1` was tested, and the growth was 115% (inactive). In the case of `COc1ccc(C2C(C#N)=C(N)Oc3c2sc2ccc(C)cc32)cc1` (centres undefined), the growth is reported as 50% (inactive). For `C#C[C@]1(O)CC[C@H]2[C@@H]3CC=C4c5sc(-c6ccccn6)nc5CC[C@]4(C)[C@H]3CC[C@@]21C`, the growth was 81.9% (inactive). `COc1ccc(OC)c([C@H]2c3[nH]c4ccccc4c3C[C@H]3C(=O)N(CCCCCCC(=O)NO)CC(=O)N23)c1` was tested, and the growth was 61.6% (inactive). For `Cc1cnc2nc(NN)[nH]n12`, the growth was 102% (inactive). `COc1ccc(-c2nc3cc(Cl)c(Cl)cc3n2CC(=O)N=Nc2c(O)[nH]c3ccc(Br)cc23)cc1` was tested, and the growth was -38.5% (active). In the case of `O=C(NCCCCCCNC(=O)c1c2c(nc3ccccc13)-c1cccnc1SC2)c1c2c(nc3ccccc13)-c1cccnc1SC2`, the growth is reported as -16.5% (active). For `COc1ccc(-c2ccc3c4c(cccc24)C(=O)N(N2C(=O)c4cccc5cccc(c45)C2=O)C3=O)cc1`, the growth was 93.1% (inactive). For `COc1ccc(-c2nc3cc(Cl)c(Cl)cc3n2CC(=O)N=Nc2c(O)[nH]c3ccc(Cl)cc23)cc1`, the growth was -10.1% (active). For `CCOC(=O)c1c(NCC(=O)Nc2ccc(Br)cc2)sc2c1CCCC2`, the growth was 21.7% (inactive). For `CN1C(=O)/C(=C/C=C/c2ccco2)SC1=S`, the growth was 36% (inactive). For `COc1ccc(-c2nnc(SCc3ccc(O)c4ncccc34)o2)cc1`, the growth was 50% (inactive). In the case of `C#CCOc1ccc(/C=N/Nc2nc(-c3cc4cc(Br)cc(Br)c4oc3=O)cs2)cc1`, the growth is reported as 109% (inactive). With `CS(=O)c1nccc(-c2c(-c3ccc(F)c(OCCc4ccc(F)cc4)c3)nc3sccn23)n1` (centres undefined) the growth was 55.6% (inactive). In the case of `O=C1[C@@H]2Cc3c([nH]c4ccccc34)[C@H](c3c(Cl)cccc3Cl)N2C(=O)CN1C1CCN(Cc2c(F)cccc2F)CC1`, the growth is reported as 64.9% (inactive).
